BoNT-A LC inh2: blocks Botulinum neurotoxin A light chain protease. multiplex microsphere protease substrate cleavage, flow cytometry. inhibition, % at 10 µM. AID 588499. hit rate 0.17% among 360,000; further: plate controls were buffer without enzyme for full effect and enzyme alone for no effect
BJeLR lethal: BJeLR cell viability loss. BJeLR (HRASV12) viability, CellTiter-Glo ATP luminescence, 48 h. inhibition, % (no concentration beside the values). hit rate 0.17% among 300,000. AID 1554; in the data active means inhibition above about 50%; inconclusive means no clear call, values can overlap the other calls
BoNT F protease: inhibitors of Botulinum neurotoxin F light chain protease; Multiplex microsphere protease cleavage assay, flow cytometry; inhibition, % at 10 µM; hit rate 0.22% among 360,000; in the data active means inhibition above about 35%, passing the limit was not always enough; inconclusive means no clear call, values can overlap the other calls; further: plate controls were buffer without enzyme for full effect and enzyme alone for no effect
Autofluor counter: compound fluorescence in toxin protease inhibitor counterscreen. fluorescence intensity (concentration not given with the values). hit rate 3.1% among 360,000. compound autofluorescence counterscreen, microsphere flow cytometry; hits give high values; in the data active means fluorescence intensity above about 16000; inconclusive means no clear call, values can overlap the other calls
Anthrax LF inh2: blocks Bacillus anthracis lethal factor protease; P15917; multiplex microsphere protease cleavage assay, LF; inhibition, % at 10 µM; hit rate 0.12% among 360,000; AID 588501; further: plate controls were buffer without enzyme for full effect and enzyme alone for no effect
Target sequence (P15917 whole entry, looked up): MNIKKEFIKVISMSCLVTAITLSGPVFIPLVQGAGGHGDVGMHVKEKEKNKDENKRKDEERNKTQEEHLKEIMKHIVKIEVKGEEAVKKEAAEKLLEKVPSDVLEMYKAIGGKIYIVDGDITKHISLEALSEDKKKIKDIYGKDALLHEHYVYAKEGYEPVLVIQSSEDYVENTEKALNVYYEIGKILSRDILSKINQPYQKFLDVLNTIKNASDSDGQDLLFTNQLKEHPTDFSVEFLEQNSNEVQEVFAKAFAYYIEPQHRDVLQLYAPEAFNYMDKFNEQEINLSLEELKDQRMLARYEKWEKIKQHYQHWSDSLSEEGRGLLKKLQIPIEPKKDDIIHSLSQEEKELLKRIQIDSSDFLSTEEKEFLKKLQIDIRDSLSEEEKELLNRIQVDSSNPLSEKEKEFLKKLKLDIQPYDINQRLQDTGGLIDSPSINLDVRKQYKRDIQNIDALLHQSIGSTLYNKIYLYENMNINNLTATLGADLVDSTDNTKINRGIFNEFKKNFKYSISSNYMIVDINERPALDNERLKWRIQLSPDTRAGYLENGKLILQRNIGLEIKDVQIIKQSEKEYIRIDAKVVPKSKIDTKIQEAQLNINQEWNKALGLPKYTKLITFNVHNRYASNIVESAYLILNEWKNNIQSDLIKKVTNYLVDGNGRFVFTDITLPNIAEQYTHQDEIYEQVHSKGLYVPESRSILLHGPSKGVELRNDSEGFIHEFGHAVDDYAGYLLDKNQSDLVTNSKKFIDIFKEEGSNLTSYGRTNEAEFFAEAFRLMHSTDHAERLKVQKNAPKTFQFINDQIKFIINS
Starred values were filed as active, the others as inactive; ? = inconclusive; · = no result shown. This is a sample that favours compounds with a hit; in the whole collection about 3.5% have one here. Unless noted, no stated cut-off is given here; in the data, active means inhibition above about 30%; inconclusive means no clear call, values can overlap the other calls; inactive means below that.

SMILES	BoNT-A LC inh2	BJeLR lethal	BoNT F protease	Autofluor counter	Anthrax LF inh2
O=C(NC1(C(F)(F)F)NC(=O)N(Cc2cccnc2)C1=O)c1ccc(F)cc1 (stereo not drawn)	-1	0	-3	23016*	-2
NC(=O)C1CCN(C(=O)c2cnn(-c3ccccc3)c2NC(=O)c2ccco2)CC1	0	-9	-20	5635	-3
N#CC(c1cccc(C(F)(F)F)c1)(c1ncc(C(F)(F)F)cc1Cl)N1CCOCC1 (stereo not drawn)	0	0	-2	23108*	-6
COc1ccc(S(=O)(=O)NC(C)C(=O)N2CCCC2)cc1C (stereo not drawn)	-1	-3	-5	3916	-4
CCn1cc(C(=O)N2CC(C)CC(C)C2)c(=O)c2cc(S(=O)(=O)N3CCOCC3)ccc21 (stereo not drawn)	-2	-8	-4	24578*	1
CN(c1ccccc1)S(=O)(=O)c1cccc(C(=O)NCCCN2CCCC2=O)c1	0	-7	-2	4839	5
O=C(NCc1ccccc1)C(Cc1ccccc1)N1C(=O)C2C3CCC(C3)C2C1=O (stereo not drawn)	9	-17	10	16697*	-16
CN1CCN(C(=O)c2ccc(-n3cccc3)cc2)CC1	?	19	-5	20993*	1
Cc1cc(C)n(C2CCCCC2OC(=O)CCc2ccccc2)n1 (stereo not drawn)	?	-4	?	3606	33*
CC(C)(C)OC(=O)NCCCCCNC(=O)c1[nH]cnc1C(=O)Nc1cc(Br)ccc1F	-1	·	-8	3688	-4
CCCSc1ncnc2c1oc1ccccc12	0	5	0	11031	-4
C#C[C@]1(O)CCC2C3CCC4=Cc5oncc5CC4(C)C3CCC21C (stereo partly drawn)	-1	9	-4	4212	-5
Cn1c(=O)c2c(nc(CN3CCCCC3)n2CCc2ccccc2)n(C)c1=O	0	5	7	2121	-2
CCOc1c(OC)ccc2c3c(c(=O)oc12)CCCC3	1	-1	3	22747*	-3
CC(C)C[C@H]1CN(CCCC[C@H]2CNC(=O)C(=O)N2CC2CCCCC2)C(=O)C(=O)N1CCc1ccccc1	1	·	12	5178	-1
COc1ccc(OCCCC(=O)NCc2ccco2)cc1	-1	-2	-8	10879	1
CCOc1ccc(N(CC(=O)Nc2c(C)cc(C)cc2C)C2=NC3CS(=O)(=O)CC3S2)cc1 (stereo not drawn)	-1	·	-4	5805	-10
COc1ccccc1CCNC(=O)CNC(=O)Cc1cccc2ccccc12	0	4	0	5432	1
COc1ccc(S(=O)(=O)NCc2ccc(C(=O)O)cc2)cc1	0	-6	1	20146*	0
COc1ccc(NC(=O)N2CCN(c3cccc(C(F)(F)F)c3)CC2)cc1OC	-1	10	-4	19995*	-4
C=CCSc1nc2sc(-c3ccccc3)cc2c(=O)n1N	1	-2	1	2854	-2
O=C(NCc1ccccc1)c1cccn(Cc2cccc(Cl)c2)c1=O	4	-14	11	3907	-7
COc1cccc(-c2nc(-c3cccc(C)c3)nc3cc(Cl)ccc23)c1	1	·	9	6041	-1
COc1ccc(C(C)(NC(C)=O)c2nc(-c3cc(F)cc(F)c3)cs2)cc1 (stereo not drawn)	0	·	-4	3576	-2
Cc1ccc(Nc2nc(N)nc(-c3oc4ccccc4c3C)n2)cc1	0	36	-2	4600	0
SMILES	BoNT-A LC inh2	BJeLR lethal	BoNT F protease	Autofluor counter	Anthrax LF inh2
O=C(Nc1ccc(NS(=O)(=O)c2ccccc2)cc1)c1cccnc1	0	3	0	2484	1
CCCn1c(SCC(=O)N2CCN(c3ccc(OC)cc3)CC2)nc2c1c(=O)n(C)c(=O)n2C	0	7	-1	19577*	-2
O=C1/C(=C\c2ccccc2)CCc2c1[nH]c1ccccc21	-1	-2	-3	23509*	-1
CCCCCCCCN1C(=O)[C@H](CC(=O)NCCCOCCCC)C[C@@]2(C(=O)OC)CCCCC=C12	0	·	-4	6076	-6
O=C(c1ccccc1)N1CCn2c(nc3ccccc32)C1	?	3	4	19484*	1
COc1ccc(O)c(CN2CC3CCC(CC3)C2)c1	0	·	5	3680	0
CC(C)(C)N(Cc1ccccc1)C(=O)CSc1nnc(CNc2ccc(F)cc2)o1	10	-7	13	17024*	-10
COC(=O)c1cn(-c2nc3ccccc3s2)nn1	0	·	-11	6538	12
O=C(CSc1ncnc2c1oc1ccccc12)Nc1cccc(C(F)(F)F)c1	-1	3	-5	5628	-4
O=c1[nH][nH]c2c1[C@H](C1CCCC1)O[C@H](CCc1ccccc1)C2	1	·	-1	5750	1
COC(=O)C1=C(C)Nc2ncnn2C1c1ccccn1 (stereo not drawn)	2	-5	2	21583*	1
CCOC(=O)c1ccc2c(c1)nc(COc1ccc(OC)cc1)n2CC	2	0	1	16133*	-1
CCN(CC)CCNC(=O)Cn1cnc2sc(C)c(S(=O)(=O)N3CC(C)CC(C)C3)c2c1=O (stereo not drawn)	1	3	-20	4135	-4
Cc1ccc(S(=O)(=O)NCCOCCNS(=O)(=O)c2ccc(C)cc2)cc1	0	-6	0	16362*	2
Cc1nnc(SCC(=O)N2CCOCC2)n1C	0	5	-3	2957	-3
CCN(CC)S(=O)(=O)c1ccc(Cl)c(C(=O)OC)c1	?	12	-4	17005*	1
COCCCN1C(=O)C(CC(=O)NCc2ccco2)CC(C(=O)N(C(C)C)C(C)C)=C1C (stereo not drawn)	1	·	-6	5808	-3
COc1ccc(OC)c(-c2cc(C(=O)NCCCn3ccnc3)no2)c1	-3	14	-4	24152*	-7
COc1ccc2c(c1)c1ncn(CCN3CCNCC3)c(=O)c1n2C	2	-15	2	22441*	-2
CCOC(=O)c1c(C)c(C)n(Cc2ccc(OC)c(OC)c2)c1C	0	-11	1	2350	-1
Nc1nc(C2C(=O)CCCC2=O)cs1	-3	1	-6	24150*	-2
O=C(Nc1c(F)cc(F)cc1Br)c1cc(-c2ccco2)on1	0	4	0	9903	-5
CCOC(=O)c1c(NC(NC(=O)C(C)C)C(Cl)(Cl)Cl)sc2c1CCC2 (stereo not drawn)	4	-1	47*	2881	-4
CCCC(=O)Nc1nc(-c2ccccc2)ns1	-1	-2	-18	2564	-2
CCOc1ccc(NC(=S)N2CCn3c(nc4ccccc43)C2)cc1	·	4	·	·	·
SMILES	BoNT-A LC inh2	BJeLR lethal	BoNT F protease	Autofluor counter	Anthrax LF inh2
Cc1ccc2c3c(cccc13)-c1ccccc1C2=O	74*	1	28	6102	44*
CCOC(=O)NC1(C(F)(F)F)C(=O)N(Cc2ccccc2)C2=C1C(=O)CC(C)(C)C2 (stereo not drawn)	-4	-4	-8	25964*	-4
CCC(C)NC(=O)c1c(C)cc(=O)oc1C (stereo not drawn)	-2	-1	-1	20515*	0
Cc1csc(OCc2ccc(C#N)cc2)n1	0	-3	-8	10450	-2
CC1(C(=O)NS(=O)(=O)C2CC2)CCCN(C(=O)c2c(F)cccc2F)C1 (stereo not drawn)	0	·	4	3696	-8
COC(=O)c1ccc(NC(=O)c2ccccc2N(C)S(C)(=O)=O)cc1	0	-2	4	4104	-14
